Outcome and AC50 data for 22 compounds are collected here from PubChem BioAssay (EPA / NIEHS).

Activity calls are given as the source filed them. Rule for the calls: active = hit-call score of the fitted dose curve at least 0.9, where 1 is the maximum; inactive = score below 0.9.

Holding throughout (conditions): mRNA level, 48 h; actives raise or lower the signal
Read-out in assay [1]: Alkaline Phosphatase, Placental (ALPP) gene, ALPP (gene 250)
The assay can be described thus: LTEA_HepaRG_ALPP: Life Technologies and Expression Analysis (LTEA) Assay for Alkaline Phosphatase, Placental (ALPP) gene using HepaRG (AID 2283468).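 For AC50: differentiated human HepaRG liver cells in serum-free induction medium.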 In short, it runs like this:
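ALPP transcript level, measured by qRT-PCR and normalized to three housekeeping genes (ACTB, GAPDH, POLR2A), after 48 h dosing of differentiated HepaRG in serum-free induction medium. Top concentration 100 uM with half-log dilutions (8 points, 0.5% DMSO, duplicates); bidirectional fitting relative to DMSO.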

Read-out in assay [2]: Bcl-2 (BAD) gene, BAD (gene 572)
The assay can be described thus: LTEA_HepaRG_BAD: Life Technologies and Expression Analysis (LTEA) Assay for Bcl-2 (BAD) gene using HepaRG (AID 2283469). An outline of the steps: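 Read-out: qRT-PCR of BAD mRNA, normalized to three housekeeping genes. Human HepaRG cultures got 48 h chemical exposure in 0.5% DMSO, duplicate eight-point half-log series topping at 100 uM. Gain or loss of signal fitted versus DMSO vehicle.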

Read-out in assay [3]: Bcl-2 (BAX) gene, BAX (gene 581)
Nature of the assay: LTEA_HepaRG_BAX: Life Technologies and Expression Analysis (LTEA) Assay for Bcl-2 (BAX) gene using HepaRG (AID 2283470). In short, it runs like this:
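Human HepaRG cells treated in duplicate for 48 h across eight concentrations (max 100 uM, 0.5% DMSO); BAX expression measured by qRT-PCR.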

Read-out in assay [4]: adenosine kinase (ADK) gene, ADK (gene 132)
Nature of the assay: LTEA_HepaRG_ADK: Life Technologies and Expression Analysis (LTEA) Assay for adenosine kinase (ADK) gene using HepaRG (AID 2283471). In short, it runs like this:
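Read-out is ADK transcript level measured by qRT-PCR and normalised to three housekeeping genes. Cells are human HepaRG, dosed for 48 h at up to 100 uM in 0.5% DMSO. Gain or loss of signal is fitted against DMSO controls.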

Read-out in assay [5]: Alpha-fetoprotein (AFP) gene, AFP (gene 174)
Nature of the assay: LTEA_HepaRG_AFP: Life Technologies and Expression Analysis (LTEA) Assay for Alpha-fetoprotein (AFP) gene using HepaRG (AID 2283472). An outline of the steps: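 Measures AFP mRNA change in HepaRG after 48 h chemical exposure (8 half-log concentrations, highest 100 uM, 0.5% DMSO). Fold change relative to DMSO, fitted in both directions.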

Read-out in a further assay: BCL2L11 (gene 10018)
Nature of the assay: LTEA_HepaRG_BCL2L11: Life Technologies and Expression Analysis (LTEA) Assay for Bcl-2 (BCL2L11) gene using HepaRG (AID 2283473). In short, it runs like this:
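BCL2L11 transcript levels are measured by Fluidigm qRT-PCR, normalized to three housekeeping genes. HepaRG cultures were plated 48 h, then treated 48 h with test chemical (top 100 uM, half-log, 0.5% DMSO vehicle); curves were fitted bidirectionally against DMSO.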

Read-out in assay [6]: Apolipoprotein A-V (APOA5) gene, APOA5 (gene 116519)
The assay can be described thus: LTEA_HepaRG_APOA5: Life Technologies and Expression Analysis (LTEA) Assay for Apolipoprotein A-V (APOA5) gene using HepaRG (AID 2283474). In short, it runs like this:
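APOA5 transcript levels were quantified by qRT-PCR, normalized to three housekeeping genes, after 48 h chemical treatment of HepaRG cells (8 points, 100 uM maximum, half-log steps, 0.5% DMSO). Curves fitted in both directions against vehicle.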

Read-out in assay [7]: Apoptosis regulator Bcl-2 (Homo sapiens) (UniProt P10415)
The assay can be described thus: LTEA_HepaRG_BCL2: Life Technologies and Expression Analysis (LTEA) Assay for Bcl-2 gene using HepaRG (AID 2283475).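 Note: BCL2 transcript by TaqMan qRT-PCR normalised to ACTB GAPDH and POLR2A.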 An outline of the steps:
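Each chemical was tested in duplicate on HepaRG cultures held in serum-free induction medium for 48 h, highest concentration 100 uM with half-log dilutions. Transcript levels came from multiplexed qRT-PCR, normalised to housekeeping genes; activity was scored in either direction relative to DMSO.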

Read-out in assay [8]: Bcl-2 (BID) gene, BID (gene 637)
Nature of the assay: LTEA_HepaRG_BID: Life Technologies and Expression Analysis (LTEA) Assay for Bcl-2 (BID) gene using HepaRG (AID 2283476). In short, it runs like this:
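Assay used HepaRG hepatic cells treated 48 h in serum-free medium with half-log dilutions from 100 uM. Endpoint: BID mRNA, qRT-PCR, normalized to ACTB/GAPDH/POLR2A.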

Read-out in another assay: Caspase-3 (Homo sapiens) (UniProt P42574)
Nature of the assay: LTEA_HepaRG_CASP3: Life Technologies and Expression Analysis (LTEA) Assay for cysteine-aspartic acid protease (CASP3) using HepaRG (AID 2283477). In short, it runs like this:
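Expression of CASP3 was quantified by TaqMan qRT-PCR against three housekeeping genes (ACTB, GAPDH, POLR2A), bidirectionally versus 0.5% DMSO. HepaRG cultures received compounds in duplicate, top 100 uM with half-log steps, for 48 h in serum-free induction medium.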

Chain of Caspase-3 (Homo sapiens) (P42574 whole entry, looked up): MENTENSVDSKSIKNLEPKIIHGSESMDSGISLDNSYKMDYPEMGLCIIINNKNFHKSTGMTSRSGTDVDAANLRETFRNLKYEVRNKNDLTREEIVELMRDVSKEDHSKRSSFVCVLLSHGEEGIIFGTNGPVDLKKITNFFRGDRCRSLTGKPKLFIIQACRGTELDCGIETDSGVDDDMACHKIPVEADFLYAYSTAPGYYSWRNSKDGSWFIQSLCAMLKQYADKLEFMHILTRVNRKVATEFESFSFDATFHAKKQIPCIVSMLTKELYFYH
Chain of Apoptosis regulator Bcl-2 (Homo sapiens) (P10415 whole entry, looked up): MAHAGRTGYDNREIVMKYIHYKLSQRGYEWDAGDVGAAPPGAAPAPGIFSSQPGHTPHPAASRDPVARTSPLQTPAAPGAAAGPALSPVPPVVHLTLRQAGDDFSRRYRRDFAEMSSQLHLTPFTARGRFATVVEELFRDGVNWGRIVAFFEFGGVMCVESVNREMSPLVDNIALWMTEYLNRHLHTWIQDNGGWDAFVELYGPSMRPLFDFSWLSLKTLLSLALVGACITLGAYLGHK

`S=c1[nH]c2ccccc2s1`: the call (in assay [1]; in assay [2]; in assay [3]; in assay [4]; in assay [5]; in the assay with BCL2L11 (gene 10018)) was inactive. In addition, the compound was classed as inactive (in assay [6]; in [7]; in [8]; with Caspase-3 (Homo sapiens)).

Take `CCCCC(CC)COP(=O)(OCC(CC)CCCC)OCC(CC)CCCC` (stereo not given): the call (in assay [1]; in assay [2]; in [3]; in [4]; in assay [5]; in the assay with BCL2L11 (gene 10018)) was inactive. In addition, the compound was called inactive (in assay [6]; in [7]; in assay [8]; with Caspase-3 (Homo sapiens)).

For `CC(N)=O`, the compound was called inactive (in [1]; in [2]; in assay [3]; in [4]; in assay [5]; with BCL2L11 (gene 10018)). In addition, the compound was classed as inactive (in assay [6]; in assay [7]; with Caspase-3 (Homo sapiens)). The AC50 in [8] is 0.321 µM (active).

Consider `CCCCC(CC)COC(=O)CCCCCCCC(=O)OCC(CC)CCCC` (stereo not given), for which the result (in assay [1]; in assay [2]; in [3]; in assay [4]; in assay [5]; with BCL2L11 (gene 10018)) was inactive. For the same compound, the compound was classed as inactive (in assay [6]; in assay [7]; in [8]; with Caspase-3 (Homo sapiens)).

On to `CC(C)(O)c1ccc(CNC(=O)c2cccnc2Oc2ccc(F)cc2)cc1`, for which the compound was called inactive (in [1]; in [2]; in [3]; in assay [4]; in [5]; in the assay with BCL2L11 (gene 10018)). In addition, the outcome (in assay [6]; in assay [7]; in assay [8]; with Caspase-3 (Homo sapiens)) was inactive.

Regarding `O=C(O)c1cccnc1`, the compound was classed as inactive (in assay [1]; in assay [2]; in assay [3]; in [4]; in assay [5]; with BCL2L11 (gene 10018)). In addition, the compound was called inactive (in assay [6]; in assay [7]; in assay [8]; in the assay with Caspase-3 (Homo sapiens)).

Take `CCCCCCCCCCCCCCOS(=O)(=O)O`: the result (in assay [1]; in assay [2]; in assay [3]; in assay [4]; with BCL2L11 (gene 10018); in assay [6]) was inactive. Further, the outcome (in assay [7]; in assay [8]; with Caspase-3 (Homo sapiens)) was inactive. Further, the AC50 in [5] is 50 µM (active).

With `c1ccc2occc2c1`, the outcome (in assay [1]; in [2]; in assay [3]; in assay [4]; in assay [5]; with BCL2L11 (gene 10018)) was inactive. The compound was classed as inactive (in assay [6]; in [7]; in [8]; in the assay with Caspase-3 (Homo sapiens)).

As for `CCCCC(CC)CO` (stereo not given), the result (in [1]; in [2]; in assay [3]; in assay [4]; in assay [5]; with BCL2L11 (gene 10018)) was inactive. The compound was called inactive (in assay [6]; in assay [7]; in assay [8]; with Caspase-3 (Homo sapiens)).

As for `O=C1c2c(O)cccc2Cc2cccc(O)c21`, the compound was called inactive (in assay [1]; in [2]; in assay [3]; in [4]; in assay [5]; with BCL2L11 (gene 10018)). For the same compound, the result (in [6]; in [7]; in [8]; in the assay with Caspase-3 (Homo sapiens)) was inactive.

Take `NC=O`: the result (in assay [1]; in [2]; in [3]; in [4]; in [5]; in the assay with BCL2L11 (gene 10018)) was inactive. Further, the compound was classed as inactive (in assay [6]; in assay [7]; in assay [8]; with Caspase-3 (Homo sapiens)).

On to `NCCOCCOCCN`, for which the outcome (in assay [1]; in assay [2]; in assay [3]; in [4]; in [5]; with BCL2L11 (gene 10018)) was inactive. Besides, the outcome (in assay [6]; in assay [7]; in assay [8]; in the assay with Caspase-3 (Homo sapiens)) was inactive.

Take `CN(C)C(=O)NC1(c2ccccc2)CCN(CC[C@@]2(c3ccc(F)c(F)c3)CN(C(=O)c3ccccc3)CCO2)CC1`: the compound was called inactive (in assay [1]; in [2]; in assay [3]; in [4]; in the assay with BCL2L11 (gene 10018); in [7]). Besides, the result (in assay [8]; with Caspase-3 (Homo sapiens)) was inactive. Moreover, the concentration at half-maximal activity (AC50) in [5] was 36.8 µM (active); in assay [6] it was 29.8 µM (active).

`CS(=O)(=O)c1ccc([C@@H](C[C@H]2CCC(=O)C2)C(=O)Nc2cnccn2)cc1Cl`: the AC50 is 2.94 µM (active) in assay [1]; 1.23 µM (active) in assay [2]; 25.4 µM (active) in assay [3]; 0.952 µM (active) in assay [4]; 0.908 µM (active) in assay [5]; 1.15 µM (active) in the assay with BCL2L11 (gene 10018). The concentration at half-maximal activity (AC50) in [6] is 50 µM (active); in assay [7], 16.1 µM (active); in [8], 2.25 µM (active); in the assay with Caspase-3 (Homo sapiens) it was 0.843 µM (active).

`O=C(NS(=O)(=O)/C=C/c1cccs1)c1ccc(F)cc1Br`: the result (in [1]; in assay [2]; in assay [3]; in [4]; with BCL2L11 (gene 10018); in assay [6]) was inactive. Also, the compound was called inactive (in assay [7]; in assay [8]; with Caspase-3 (Homo sapiens)). Also, the AC50 in assay [5] was 50 µM (active).

With `N[C@@H](Cc1c[nH]c2ccccc12)C(=O)O`, the compound was classed as inactive (in assay [1]; in [2]; in [3]; in assay [4]; in assay [5]; in the assay with BCL2L11 (gene 10018)). The outcome (in assay [6]; in assay [7]; in [8]; in the assay with Caspase-3 (Homo sapiens)) was inactive.

Take `O=NO`: the compound was called inactive (in [1]; in assay [2]; in assay [3]; in assay [4]; in [5]; with BCL2L11 (gene 10018)). Also, the compound was called inactive (in [6]; in assay [7]; in assay [8]; in the assay with Caspase-3 (Homo sapiens)).

With `CCCCc1nc2cccnc2n1Cc1ccc(-c2ccccc2-c2nnn[nH]2)cc1`, the AC50 is 15.5 µM (active) in assay [1] and 33.2 µM (active) in [5]. Further, the result (in [2]; in [3]; in assay [4]; with BCL2L11 (gene 10018); in assay [6]; in assay [7]) was inactive. The result (in [8]; with Caspase-3 (Homo sapiens)) was inactive.

For `CC(C)COC(=O)CCCCC(=O)OCC(C)C`, the result (in assay [1]; in assay [2]; in assay [3]; in assay [4]; in assay [5]; in the assay with BCL2L11 (gene 10018)) was inactive. In addition, the call (in [6]; in assay [7]; in assay [8]; with Caspase-3 (Homo sapiens)) was inactive.

Regarding `CCN(CC)CCOc1ccc(C(=C(Cl)c2ccccc2)c2ccccc2)cc1`, the AC50 was 22.6 µM (active) in assay [1], 17.9 µM (active) in [5] and 76.5 µM (active) with BCL2L11 (gene 10018). The compound was classed as inactive in assay [2], in assay [3], in [4], in assay [6], in assay [7] and in assay [8]. For the same compound, the compound was classed as inactive with Caspase-3 (Homo sapiens).

For the compound `CCOCCOCCO`, the outcome (in assay [1]; in [2]; in assay [3]; in assay [4]; in [5]; with BCL2L11 (gene 10018)) was inactive. In addition, the result (in assay [6]; in assay [7]; in [8]; with Caspase-3 (Homo sapiens)) was inactive.

On to `O=C(Oc1ccccc1)c1cccc(C(=O)Oc2ccccc2)c1`, for which the call (in assay [1]; in [2]; in [3]; in assay [4]; in assay [5]; with BCL2L11 (gene 10018)) was inactive. For the same compound, the compound was called inactive (in assay [6]; in assay [7]; in [8]; in the assay with Caspase-3 (Homo sapiens)).

The term AC50 denotes the concentration giving half of the maximal activity seen.
